Only some compounds are listed: those with a hit (about 1.1% of all), similar ones and a draw of the others.
AmpC inh no detg – qHTS Inhibitors of AmpC Beta-Lactamase (assay without detergent); Potency, µM (highest dose often 57.1 µM), inactives show top-dose activity change, negative = inhibition, usual class: inhibitors; AmpC nitrocefin hydrolysis, absorbance 480 nm, 0.0001% Triton; P00811; AID 485341, 2010; 0.52% of 330,000 active;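 further: plate controls were no compound for no effect and no enzyme for full effect; nearly all actives have a fitted effect of over 20% in size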
Target sequence (P00811 whole entry, looked up): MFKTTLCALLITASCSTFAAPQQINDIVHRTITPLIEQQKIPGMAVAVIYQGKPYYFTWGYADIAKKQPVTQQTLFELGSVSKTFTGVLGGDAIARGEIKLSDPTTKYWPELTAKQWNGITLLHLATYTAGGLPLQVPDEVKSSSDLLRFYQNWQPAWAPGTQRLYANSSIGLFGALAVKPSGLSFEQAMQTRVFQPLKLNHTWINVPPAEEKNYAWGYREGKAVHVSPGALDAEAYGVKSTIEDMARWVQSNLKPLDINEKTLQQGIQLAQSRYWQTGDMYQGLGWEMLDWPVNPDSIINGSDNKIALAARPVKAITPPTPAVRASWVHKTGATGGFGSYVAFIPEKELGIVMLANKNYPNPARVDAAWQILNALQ
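20 mM phosphate pH 7.0 + 0.01% (detergent screen) or 0.0001% Triton X-100; 5.3 nM AmpC reagent; cpd preinc 15 min RT; nitrocefin (800 uM stock) to start; A480 q20 s × 4 min; Activity was normalised to no-enzyme and no-compound control wells.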
Vaccinia Venus – qHTS for Stage-Specific Inhibitors of Vaccinia Orthopoxvirus: Venus Reporter Primary qHTS; Potency, µM (titrated, usually from 36.5 µM), for the others: top-dose activity change, negative = inhibition, most hits filed as inhibitors; AID 720580, 2013; Vaccinia virus Venus reporter expression, fluorescence; 0.46% of 330,000 active; calls by dose curve; tested in A549 cells; further: nearly all actives have a fitted effect of over 30% in size
VACV mCherry inh – qHTS for Stage-Specific Inhibitors of Vaccinia Orthopoxvirus: mCherry Reporter Primary qHTS. Potency, µM (titrated, usually from 36.5 µM), for the others: at the highest dose activity change, negative = inhibition, most hits filed as inhibitors. Vaccinia virus mCherry reporter infection, fluorescence. 0.63% of 310,000 active. AID 720579, 2013; calls by dose curve; tested in A549 cells; further: nearly all actives have a fitted effect of over 35% in size
AmpC inh detg – qHTS Inhibitors of AmpC Beta-Lactamase (assay with detergent). P00811. AmpC hydrolysis of nitrocefin, absorbance 480 nm, 0.01% Triton. AID 485294, 2010. Potency, µM (top dose mostly 114 µM), without a hit: top-dose activity change, negative = inhibition, actives largely listed as inhibitors. 0.041% of 370,000 active;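 further: 0% = no-compound wells and -100% = no-enzyme wells; nearly all actives have a fitted effect of over 25% in size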
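AmpC (5.3 nM in the dispensed reagent) in 20 mM phosphate pH 7.0 with 0.01% (detergent screen) or 0.0001% Triton X-100 was preincubated with compounds for 15 min at room temperature. Nitrocefin was then added from an 800 uM solution, and hydrolysis was followed at 480 nm.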
The depositor's hits bear a star; i = inactive; ? = inconclusive; nt = not tested or not shown. Unless noted, the call rests on the fitted dose curve; in most records, active means well fitted curve in the direction sought with a large enough effect; inconclusive means small, poorly fitted or top-dose-only effect, or another doubt; inactive means no such curve, though single readings can be large; an effect the other way counts as inactive or inconclusive. Unless noted, on the % scale 0 is the no-effect control and ±100 the full control effect; potency means the concentration at half of the fitted maximal effect.

SMILES	AmpC inh no detg	Vaccinia Venus	VACV mCherry inh	AmpC inh detg
Cc1cc(N(C)C)cc(C)c1/C=C/c1cc[n+](C)c2ccccc12	nt	-22.6%	-26.6%	nt
CC[C@]12c3[nH]c4ccc(Cl)cc4c3CCN1C(=O)[C@@H](CC(=O)NCC13CC4CC(CC(C4)C1)C3)C[C@@H]2C(=O)N1CCN(C(=O)C2CC2)CC1	167.3%	10µM*	-19.6%	nt
COc1ccc(OC)c(-c2c3cc(O)c(=O)cc-3oc3cc(O)c(O)cc23)c1	28.2µM*	i	i	-3.9%
COc1ccccc1N1CCN(c2ccnc3cc(Cl)ccc23)CC1	133.8%	-28.2%	11.2µM*	-4.7%
Nc1nc(N)c2cc(CNc3ccc(Cl)c(Cl)c3)ccc2n1	nt	5.62µM*	?	nt
CCCCCCCCCCCC[n+]1ccc(C)c2ccccc21	nt	-9.5%	-11.2%	nt
C=CS(=O)(=O)c1ccc(Oc2ccc(S(=O)(=O)C=C)cc2)cc1	-25.4%	10µM*	7.08µM*	-7.7%
O=C(NC(=S)Nc1ccc(F)c(Cl)c1)C1CC1	-32.8%	-11.4%	i	8.6%
O=C(C#Cc1ccccc1)c1ccco1	-35.4%	12.6µM*	10µM*	?
CC(=NNC(=S)N1CC2CCC(CC2)C1)c1cccc(C)n1	nt	?	3.98µM*	nt
CCOC(=O)CCc1ccc(NC(=O)/C=C/c2ccc([N+](=O)[O-])o2)cc1	nt	12.6µM*	?	nt
N#CC1=C2SCN(c3ccccc3)CN2C(=O)CC1c1c(Cl)cccc1Cl (stereo unspecified)	28.2µM*	-10.8%	-10.9%	-17.0%
COc1cccc2c1Oc1cc([N+](=O)[O-])cc(N(C)C(C)=O)c1C=C2	28.9%	-20.8%	7.08µM*	-4.4%
COc1cccc(/C=N/NC(N)=S)c1OCc1ccccc1Cl	-21.6%	?	?	-0.7%
CC(C)NC(=O)[C@@H]1C[C@@H](Sc2ccccn2)CN1C1CCN(C)CC1	nt	-15.5%	i	nt
C=C(C(=O)c1ccccc1)C(C)CC(=O)c1ccccc1 (stereo unspecified)	-23.8%	-25.4%	?	-19.6%
COc1cc2nc(N3CCCN(C)CC3)nc(N(C)C3CCN(C)CC3)c2cc1OC	nt	10µM*	10µM*	nt
CC1=NNC(=O)/C1=C\c1cn(-c2ccccc2)nc1-c1ccc(Cl)cc1	-35.6%	8.91µM*	10µM*	-0.5%
COc1ccc(-c2csc(N(CCCN(C)C)C(=O)c3ccccc3Cl)n2)cc1	nt	?	11.2µM*	nt
CC(=O)Oc1ccccc1C(=O)O	nt	-8.0%	-12.5%	nt
CC(=O)Nc1ccc(CNc2nc(NCc3cccs3)nc3ccsc23)cc1	nt	-5.4%	-21.1%	nt
Cc1ccc(C)c(S(=O)(=O)Nc2ccccc2C(=O)Nc2ccc(S(=O)(=O)Nc3ncccn3)cc2)c1	15.8µM*	-0.8%	-15.2%	-11.4%
CC(=O)N1CCc2c(sc(NC(=O)c3ccc([N+](=O)[O-])o3)c2C(N)=O)C1	nt	5.01µM*	1.78µM*	nt
CCCCn1nc2cc(C(=O)NCC3CC3)ccc2c1OCC	-23.5%	-16.8%	3.6%	4.0%
C[C@@H]1CN([C@H](C)CO)C(=O)Cc2cc(NC(=O)Nc3ccccc3)ccc2O[C@@H]1CN(C)Cc1ccc2c(c1)OCO2	114.7%	28.2µM*	?	nt
SMILES	AmpC inh no detg	Vaccinia Venus	VACV mCherry inh	AmpC inh detg
COc1cc(/C=C2\C(=O)N(c3ccc(NC(C)=O)cc3)N=C2c2ccccc2)ccc1O	113.3%	nt	nt	?
CCOC(=O)N1CCC(NC(=O)c2cc(C(=O)NC3CCCC3)ccc2CO)CC1	0.708µM*	-4.0%	i	?
CN(C)c1ccc2ccc3cccc4ccc1c2c34	nt	10.1%	i	nt
COc1ccc(S(=O)(=O)N2Cc3ccccc3CC2C(=O)Nc2cccc(C)c2)cc1OC (stereo unspecified)	nt	5.0%	1.6%	23.0%
COc1cc(N)c(Cl)cc1C(=O)OCC(=O)Nc1cccnc1Cl	35.5µM*	-8.3%	-14.4%	?
COc1cc(OC)c(/C=N/NC(N)=S)cc1Br	-39.0%	1.26µM*	1µM*	-6.3%
CC(=O)c1ccc(-c2cnc3c(NC=O)cc(-c4cnn(C)c4)cn23)cc1	nt	-20.4%	-2.9%	nt
CC(=O)NCCNC(=O)c1ccc(Sc2ccccc2)c([N+](=O)[O-])c1	41.1%	-15.6%	-14.1%	1.9%
COc1ccc(NC(=O)Cn2nc(Cc3cccnc3)c3ccccc3c2=O)cc1OC	2.82µM*	-2.1%	i	?
C#CCN(C[C@@H]1[C@@H](OC(=O)Nc2cccs2)[C@@H](OC(=O)Nc2cccs2)Cn2c(=O)ccc(=O)n21)S(=O)(=O)c1ccc(C)cc1	nt	8.91µM*	?	nt
CCCn1c(SCC(=O)N2CCCc3ccccc32)nc2c1c(=O)n(C)c(=O)n2C	16.4%	nt	nt	35.5µM*
COc1cc(CNc2ccc3[nH]c(=O)[nH]c3c2)ccc1OCc1ccccc1F	-12.1%	?	?	0.8%
COc1ccc(Cc2nc(-c3ccc(-n4cccc4)cc3)no2)cc1OC	8.91µM*	-21.5%	-20.2%	-0.5%
COc1ccc(C(=O)NCC2Cc3cc(C)cc(-c4nc5ccccc5s4)c3O2)c(OC)c1OC (stereo unspecified)	nt	-9.8%	i	nt
O=C(Nc1cccc(-c2nc3ccccc3[nH]2)c1)c1cccc(NC(=O)c2ccco2)c1	3.16µM*	nt	nt	?
CC(=O)N1N=C(c2ccco2)CC1c1cccs1 (stereo unspecified)	-12.4%	-15.4%	i	0.9%
Cn1cc(-c2cnc3c(NC=O)cc(-c4cccc(C(F)(F)F)c4)cn23)cn1	nt	?	10µM*	nt
COc1cc2c(NC3CCN(C)CC3)nc(N3CCCN(C)CC3)nc2cc1O	nt	-12.6%	i	nt
C=CCNc1nc(NCc2ccc(NC(C)=O)cc2)c2sc(-c3ccccc3)cc2n1	nt	15.8µM*	-4.8%	nt
O=C(C[n+]1c(Cl)ccc2ccccc21)c1ccc2ccccc2c1	nt	-11.9%	-13.8%	nt
COC(=O)c1sccc1S(=O)(=O)N1CCC(n2c(CC3CCCC3)nc3cccnc32)CC1	nt	-4.9%	-10.8%	nt
Clc1ccccc1CSc1nnc(/C=C/c2ccccc2)o1	-9.2%	-20.3%	nt	1.5%
Cc1cc(/C=C2\C=Cc3ccccc32)cc(C)c1[N+](=O)[O-]	nt	-9.8%	-10.8%	nt
Nc1ccc(C(=O)c2cccs2)cn1	-10.7%	-10.8%	i	5.1%
Cc1cccc(-c2cccc(C(=O)N3CCc4c(cnc(C)c4CNC(=O)c4cncs4)C3)c2)c1	nt	-10.1%	-20.0%	nt
SMILES	AmpC inh no detg	Vaccinia Venus	VACV mCherry inh	AmpC inh detg
CN(C)c1cccc(C(=O)OCc2cc(=O)oc3cc(O)ccc23)c1	17.8µM*	5.6%	-2.9%	-1.7%
NC(=O)c1ccsc1NC(=O)c1nc(-c2ccccc2)n(-c2ccccc2)n1	3.98µM*	nt	nt	-8.1%
CCCc1cc(=O)[nH]c2nnc(SCC(=O)NC3CCCC3)n12	17.8µM*	-13.6%	i	?
COc1cc(=O)n2c(c1C(=O)NC(C)c1ccco1)CCN(C(=O)c1[nH]c(C)cc1C)CC2 (stereo unspecified)	nt	-16.7%	i	nt
OC1(c2cccnc2)CCN(Cc2ccc3c(c2)CN(Cc2cc4ccccc4s2)CCO3)CC1	nt	-21.3%	-24.2%	nt
O=C(c1ccccc1)c1c[nH]c(C(=O)NNc2cccc(Cl)n2)c1	-27.2%	-14.0%	-27.0%	3.0%

Source: PubChem (National Center for Advancing Translational Sciences (NCATS))
